The values below come from ChEMBL document CHEMBL1961873, “Compounds: GSK PKIS; Assays: Nanosyn kinase panel” (2012).

Each structure is given as a SMILES string.

The target of assay [1] is High affinity nerve growth factor receptor (Homo sapiens) (UniProt P04629). The note with it: at 1 µM.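 Also: each value is the mean percent inhibition of TRKA.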
Assay [2] deals with BDNF/NT-3 growth factors receptor (Homo sapiens) (UniProt Q16620). The note with it: at 0.1 µM.
Assay [3] has the same target. The note with it: at 1 µM.
For assay [4], the target named is NT-3 growth factor receptor (Homo sapiens) (UniProt Q16288). The following applies: at 0.1 µM.
For assay [5] the target is unchanged. The note with it: at 1 µM.
The target of assay [6] is T1, Tyrosine-protein kinase TXK (Homo sapiens) (UniProt P42681).
T1 sequence (whole entry): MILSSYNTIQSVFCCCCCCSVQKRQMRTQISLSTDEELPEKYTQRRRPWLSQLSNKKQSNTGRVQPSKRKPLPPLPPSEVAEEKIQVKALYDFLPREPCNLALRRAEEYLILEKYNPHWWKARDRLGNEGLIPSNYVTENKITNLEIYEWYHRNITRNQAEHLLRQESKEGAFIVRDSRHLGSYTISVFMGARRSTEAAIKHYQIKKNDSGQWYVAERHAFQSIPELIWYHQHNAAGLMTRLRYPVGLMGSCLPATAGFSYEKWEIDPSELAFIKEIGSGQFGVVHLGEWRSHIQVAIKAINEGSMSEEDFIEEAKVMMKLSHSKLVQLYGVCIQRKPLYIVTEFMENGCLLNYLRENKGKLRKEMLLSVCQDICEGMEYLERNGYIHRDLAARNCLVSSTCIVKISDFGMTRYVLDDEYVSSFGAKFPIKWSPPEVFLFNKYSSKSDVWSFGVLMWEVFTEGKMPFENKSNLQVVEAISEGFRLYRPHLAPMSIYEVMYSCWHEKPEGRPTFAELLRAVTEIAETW
The note with it: at 0.1 µM.

The target of assay [7] is T1, Tyrosine-protein kinase TXK (Homo sapiens). The note with it: at 1 µM.
Assay [8] deals with Non-receptor tyrosine-protein kinase TYK2 (Homo sapiens) (UniProt P29597). The note with it: at 0.1 µM.
For assay [9], the target named is T2, Dual specificity protein kinase TTK (Homo sapiens) (UniProt P33981).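 Also: reported figures are mean TTK inhibition at 1 µM.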
T2 sequence (whole entry): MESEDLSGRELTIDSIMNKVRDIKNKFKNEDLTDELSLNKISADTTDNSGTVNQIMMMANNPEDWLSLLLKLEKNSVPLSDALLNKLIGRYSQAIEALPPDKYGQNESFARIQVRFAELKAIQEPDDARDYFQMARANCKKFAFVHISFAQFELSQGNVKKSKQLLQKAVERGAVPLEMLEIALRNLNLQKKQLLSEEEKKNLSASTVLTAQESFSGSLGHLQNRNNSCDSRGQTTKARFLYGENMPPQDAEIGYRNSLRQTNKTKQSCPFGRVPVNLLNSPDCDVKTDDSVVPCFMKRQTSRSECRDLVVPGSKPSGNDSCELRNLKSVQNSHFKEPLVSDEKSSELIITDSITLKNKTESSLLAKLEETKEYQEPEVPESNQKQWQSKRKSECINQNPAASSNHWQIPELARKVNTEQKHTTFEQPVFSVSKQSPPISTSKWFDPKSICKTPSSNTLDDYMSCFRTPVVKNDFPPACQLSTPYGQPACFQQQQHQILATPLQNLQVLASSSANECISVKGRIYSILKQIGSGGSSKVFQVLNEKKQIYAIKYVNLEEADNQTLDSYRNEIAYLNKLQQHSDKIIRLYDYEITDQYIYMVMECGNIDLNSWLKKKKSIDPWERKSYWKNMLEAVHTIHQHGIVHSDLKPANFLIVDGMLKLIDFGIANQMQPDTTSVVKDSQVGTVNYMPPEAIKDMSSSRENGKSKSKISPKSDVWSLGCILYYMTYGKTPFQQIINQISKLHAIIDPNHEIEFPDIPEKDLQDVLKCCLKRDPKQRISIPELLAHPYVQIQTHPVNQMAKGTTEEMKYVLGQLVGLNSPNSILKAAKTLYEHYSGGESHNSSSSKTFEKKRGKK
The note with it: at 1 µM.

For assay [10], the target named is T3, Aurora kinase A (Homo sapiens) (UniProt O14965).
T3 sequence (whole entry): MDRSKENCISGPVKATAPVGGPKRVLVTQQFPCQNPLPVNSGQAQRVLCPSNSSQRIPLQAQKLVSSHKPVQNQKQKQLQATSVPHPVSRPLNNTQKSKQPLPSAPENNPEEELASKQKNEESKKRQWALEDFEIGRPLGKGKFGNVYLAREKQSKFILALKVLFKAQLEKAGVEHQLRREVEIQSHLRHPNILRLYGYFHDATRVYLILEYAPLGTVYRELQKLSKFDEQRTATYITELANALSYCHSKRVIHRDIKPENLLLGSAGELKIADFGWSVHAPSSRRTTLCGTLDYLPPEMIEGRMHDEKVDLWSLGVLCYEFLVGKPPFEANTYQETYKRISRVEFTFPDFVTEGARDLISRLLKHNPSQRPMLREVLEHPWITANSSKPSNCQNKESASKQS
The note with it: at 0.1 µM.

In assay [11] the target is T3, Aurora kinase A (Homo sapiens). The note with it: at 1 µM.
Assay [12] addresses Aurora kinase B (Homo sapiens) (UniProt Q96GD4). The note with it: at 0.1 µM.
For assay [13] the target is unchanged. The following applies: at 1 µM.
The target of assay [14] is T4, Aurora kinase C (Homo sapiens) (UniProt Q9UQB9).
T4 sequence (whole entry): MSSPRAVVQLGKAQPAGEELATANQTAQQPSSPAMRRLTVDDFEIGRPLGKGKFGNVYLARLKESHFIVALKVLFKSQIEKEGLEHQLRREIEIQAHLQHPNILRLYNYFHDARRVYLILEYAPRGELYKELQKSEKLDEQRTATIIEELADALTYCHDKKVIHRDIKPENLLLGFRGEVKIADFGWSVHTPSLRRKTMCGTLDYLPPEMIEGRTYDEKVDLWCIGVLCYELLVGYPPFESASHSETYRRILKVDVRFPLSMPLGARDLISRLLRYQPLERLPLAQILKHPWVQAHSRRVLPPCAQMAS
The following applies: at 1 µM.

The target of assay [15] is Serine/threonine-protein kinase 10 (Homo sapiens) (UniProt O94804). The note with it: at 0.1 µM.
For assay [16] the target is unchanged. The following applies: at 1 µM.
For assay [17], the target named is T5, Mitogen-activated protein kinase kinase kinase kinase 2 (Homo sapiens) (UniProt Q12851).
T5 sequence (whole entry): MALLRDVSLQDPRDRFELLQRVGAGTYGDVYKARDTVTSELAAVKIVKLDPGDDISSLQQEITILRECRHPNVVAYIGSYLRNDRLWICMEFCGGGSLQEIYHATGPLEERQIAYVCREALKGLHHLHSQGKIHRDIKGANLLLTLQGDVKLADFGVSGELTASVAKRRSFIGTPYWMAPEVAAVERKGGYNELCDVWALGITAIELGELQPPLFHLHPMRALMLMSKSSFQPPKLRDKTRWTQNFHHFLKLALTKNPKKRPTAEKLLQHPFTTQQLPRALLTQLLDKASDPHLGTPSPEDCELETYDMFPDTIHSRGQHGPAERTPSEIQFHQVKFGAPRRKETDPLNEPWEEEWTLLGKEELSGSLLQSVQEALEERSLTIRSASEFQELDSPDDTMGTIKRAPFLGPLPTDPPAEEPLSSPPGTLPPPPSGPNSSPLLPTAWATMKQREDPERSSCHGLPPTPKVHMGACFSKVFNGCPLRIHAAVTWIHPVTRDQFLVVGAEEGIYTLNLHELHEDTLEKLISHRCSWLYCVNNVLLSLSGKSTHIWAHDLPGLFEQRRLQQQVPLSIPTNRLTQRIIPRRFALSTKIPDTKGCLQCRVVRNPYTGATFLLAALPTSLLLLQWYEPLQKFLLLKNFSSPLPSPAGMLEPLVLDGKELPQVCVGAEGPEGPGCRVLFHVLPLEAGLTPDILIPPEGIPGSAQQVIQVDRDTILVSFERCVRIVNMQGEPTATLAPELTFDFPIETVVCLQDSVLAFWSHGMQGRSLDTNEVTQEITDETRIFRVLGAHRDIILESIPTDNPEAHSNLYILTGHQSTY
The note with it: at 0.1 µM.

Assay [18] concerns the target T5, Mitogen-activated protein kinase kinase kinase kinase 2 (Homo sapiens). The note with it: at 1 µM.
Assay [19] deals with Mitogen-activated protein kinase kinase kinase kinase 4 (Homo sapiens) (UniProt O95819). The following applies: at 0.1 µM.
For assay [20], the target named is T4, Aurora kinase C (Homo sapiens). The following applies: at 0.1 µM.

Sequence of NT-3 growth factor receptor (Homo sapiens) (Q16288 32-839 limits assumed): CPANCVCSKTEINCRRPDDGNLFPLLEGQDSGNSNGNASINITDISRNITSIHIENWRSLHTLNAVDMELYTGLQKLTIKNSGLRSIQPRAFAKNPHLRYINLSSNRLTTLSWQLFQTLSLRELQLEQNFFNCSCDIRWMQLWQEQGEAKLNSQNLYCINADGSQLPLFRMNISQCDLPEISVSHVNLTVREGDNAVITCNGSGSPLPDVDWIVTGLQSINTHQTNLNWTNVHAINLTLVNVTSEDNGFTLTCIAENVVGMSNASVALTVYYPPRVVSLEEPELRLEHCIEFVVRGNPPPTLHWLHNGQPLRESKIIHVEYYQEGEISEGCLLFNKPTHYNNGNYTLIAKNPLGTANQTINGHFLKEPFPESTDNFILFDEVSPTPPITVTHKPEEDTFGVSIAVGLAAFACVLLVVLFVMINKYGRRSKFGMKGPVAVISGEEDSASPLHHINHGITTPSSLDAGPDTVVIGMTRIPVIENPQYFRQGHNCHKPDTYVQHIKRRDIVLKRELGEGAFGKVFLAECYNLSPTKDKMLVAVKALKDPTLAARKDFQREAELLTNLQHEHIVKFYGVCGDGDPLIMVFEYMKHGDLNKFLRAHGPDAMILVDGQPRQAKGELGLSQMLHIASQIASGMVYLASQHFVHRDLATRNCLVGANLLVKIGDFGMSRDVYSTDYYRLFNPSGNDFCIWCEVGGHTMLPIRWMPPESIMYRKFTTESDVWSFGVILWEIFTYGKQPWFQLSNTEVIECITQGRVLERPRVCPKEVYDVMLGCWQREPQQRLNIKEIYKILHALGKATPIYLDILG
Sequence of Aurora kinase B (Homo sapiens) (Q96GD4 whole entry): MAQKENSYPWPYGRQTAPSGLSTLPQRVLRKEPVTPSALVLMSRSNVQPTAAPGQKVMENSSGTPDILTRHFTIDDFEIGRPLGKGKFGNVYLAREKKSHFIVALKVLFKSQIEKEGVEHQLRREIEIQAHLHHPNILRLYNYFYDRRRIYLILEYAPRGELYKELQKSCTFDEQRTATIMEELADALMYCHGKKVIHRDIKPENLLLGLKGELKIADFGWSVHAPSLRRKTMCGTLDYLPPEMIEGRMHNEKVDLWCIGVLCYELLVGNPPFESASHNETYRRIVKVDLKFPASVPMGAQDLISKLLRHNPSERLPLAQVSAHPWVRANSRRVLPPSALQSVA
Sequence of Serine/threonine-protein kinase 10 (Homo sapiens) (O94804 whole entry, looked up): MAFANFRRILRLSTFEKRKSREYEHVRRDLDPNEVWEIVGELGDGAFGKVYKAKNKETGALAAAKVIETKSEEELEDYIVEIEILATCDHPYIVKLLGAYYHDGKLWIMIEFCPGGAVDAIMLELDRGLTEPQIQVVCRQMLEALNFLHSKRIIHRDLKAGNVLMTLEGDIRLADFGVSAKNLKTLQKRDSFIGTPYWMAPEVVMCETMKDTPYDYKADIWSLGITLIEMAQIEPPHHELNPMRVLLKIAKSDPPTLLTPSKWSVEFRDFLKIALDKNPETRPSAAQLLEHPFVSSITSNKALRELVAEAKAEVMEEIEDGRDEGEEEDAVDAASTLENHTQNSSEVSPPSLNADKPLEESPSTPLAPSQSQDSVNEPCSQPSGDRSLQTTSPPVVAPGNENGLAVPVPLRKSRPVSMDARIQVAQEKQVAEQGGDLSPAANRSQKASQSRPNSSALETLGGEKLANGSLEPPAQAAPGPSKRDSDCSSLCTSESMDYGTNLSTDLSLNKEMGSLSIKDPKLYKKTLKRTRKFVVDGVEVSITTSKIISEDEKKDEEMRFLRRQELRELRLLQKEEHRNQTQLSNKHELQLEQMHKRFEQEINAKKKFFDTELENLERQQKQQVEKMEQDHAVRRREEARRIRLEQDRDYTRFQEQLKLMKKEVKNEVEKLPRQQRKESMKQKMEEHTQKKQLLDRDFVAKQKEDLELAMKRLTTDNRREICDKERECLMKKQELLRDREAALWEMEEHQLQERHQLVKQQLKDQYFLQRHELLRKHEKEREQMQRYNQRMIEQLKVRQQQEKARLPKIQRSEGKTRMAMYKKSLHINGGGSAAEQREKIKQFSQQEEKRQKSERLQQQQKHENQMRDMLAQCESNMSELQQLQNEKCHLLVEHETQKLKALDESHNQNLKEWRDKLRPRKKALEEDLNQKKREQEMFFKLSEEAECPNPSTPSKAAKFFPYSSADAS
Sequence of Mitogen-activated protein kinase kinase kinase kinase 4 (Homo sapiens) (O95819 2-1239 limits assumed): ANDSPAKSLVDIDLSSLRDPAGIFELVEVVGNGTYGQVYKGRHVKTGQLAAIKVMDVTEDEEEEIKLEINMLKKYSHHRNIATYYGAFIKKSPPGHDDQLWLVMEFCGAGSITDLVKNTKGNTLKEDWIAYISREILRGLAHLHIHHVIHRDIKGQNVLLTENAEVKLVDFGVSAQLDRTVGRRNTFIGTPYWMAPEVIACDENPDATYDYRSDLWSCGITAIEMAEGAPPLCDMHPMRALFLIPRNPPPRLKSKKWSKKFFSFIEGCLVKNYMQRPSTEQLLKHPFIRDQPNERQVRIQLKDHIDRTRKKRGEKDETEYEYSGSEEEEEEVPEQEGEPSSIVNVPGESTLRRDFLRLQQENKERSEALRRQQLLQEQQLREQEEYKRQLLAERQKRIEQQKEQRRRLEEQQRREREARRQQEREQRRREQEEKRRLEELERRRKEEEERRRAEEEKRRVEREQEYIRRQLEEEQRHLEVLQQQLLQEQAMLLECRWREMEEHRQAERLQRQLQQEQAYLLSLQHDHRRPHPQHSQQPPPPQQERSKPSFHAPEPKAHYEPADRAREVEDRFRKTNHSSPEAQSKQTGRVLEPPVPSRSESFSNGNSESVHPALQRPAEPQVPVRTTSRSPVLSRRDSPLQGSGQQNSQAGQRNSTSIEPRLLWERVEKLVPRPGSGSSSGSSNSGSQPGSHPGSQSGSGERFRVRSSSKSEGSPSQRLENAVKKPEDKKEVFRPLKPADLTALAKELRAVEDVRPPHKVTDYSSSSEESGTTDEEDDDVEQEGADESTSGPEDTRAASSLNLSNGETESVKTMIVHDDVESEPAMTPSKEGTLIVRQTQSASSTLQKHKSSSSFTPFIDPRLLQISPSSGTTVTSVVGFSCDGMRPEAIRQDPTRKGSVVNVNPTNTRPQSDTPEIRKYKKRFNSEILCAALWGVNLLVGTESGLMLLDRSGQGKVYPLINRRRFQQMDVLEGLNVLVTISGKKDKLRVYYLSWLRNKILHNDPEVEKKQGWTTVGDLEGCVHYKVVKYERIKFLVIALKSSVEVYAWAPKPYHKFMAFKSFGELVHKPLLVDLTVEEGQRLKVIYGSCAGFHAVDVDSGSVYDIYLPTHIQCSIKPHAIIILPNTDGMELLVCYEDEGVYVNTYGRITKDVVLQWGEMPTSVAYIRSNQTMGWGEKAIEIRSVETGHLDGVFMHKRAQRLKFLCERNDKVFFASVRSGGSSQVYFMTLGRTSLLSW
Sequence of BDNF/NT-3 growth factors receptor (Homo sapiens) (Q16620 32-822 limits assumed): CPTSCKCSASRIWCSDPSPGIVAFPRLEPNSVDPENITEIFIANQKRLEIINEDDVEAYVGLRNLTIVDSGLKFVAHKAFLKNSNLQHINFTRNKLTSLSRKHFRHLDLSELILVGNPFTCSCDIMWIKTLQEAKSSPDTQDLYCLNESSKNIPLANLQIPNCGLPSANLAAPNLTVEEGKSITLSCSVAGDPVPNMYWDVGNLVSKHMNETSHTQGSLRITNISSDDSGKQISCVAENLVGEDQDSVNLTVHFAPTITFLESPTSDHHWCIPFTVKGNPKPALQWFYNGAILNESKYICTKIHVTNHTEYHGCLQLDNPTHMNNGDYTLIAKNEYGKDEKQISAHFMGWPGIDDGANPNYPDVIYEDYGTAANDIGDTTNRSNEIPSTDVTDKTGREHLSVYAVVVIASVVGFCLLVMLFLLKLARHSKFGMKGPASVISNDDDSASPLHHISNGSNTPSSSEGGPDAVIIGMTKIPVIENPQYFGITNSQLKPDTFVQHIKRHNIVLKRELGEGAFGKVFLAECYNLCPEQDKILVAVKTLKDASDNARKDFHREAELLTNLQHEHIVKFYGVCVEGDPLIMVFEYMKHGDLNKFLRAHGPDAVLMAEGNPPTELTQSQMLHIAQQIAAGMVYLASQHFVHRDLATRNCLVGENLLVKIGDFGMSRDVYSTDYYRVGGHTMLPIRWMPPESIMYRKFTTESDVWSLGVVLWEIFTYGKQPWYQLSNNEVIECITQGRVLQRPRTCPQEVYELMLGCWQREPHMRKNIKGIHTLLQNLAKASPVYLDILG
Sequence of High affinity nerve growth factor receptor (Homo sapiens) (P04629 33-796 limits assumed): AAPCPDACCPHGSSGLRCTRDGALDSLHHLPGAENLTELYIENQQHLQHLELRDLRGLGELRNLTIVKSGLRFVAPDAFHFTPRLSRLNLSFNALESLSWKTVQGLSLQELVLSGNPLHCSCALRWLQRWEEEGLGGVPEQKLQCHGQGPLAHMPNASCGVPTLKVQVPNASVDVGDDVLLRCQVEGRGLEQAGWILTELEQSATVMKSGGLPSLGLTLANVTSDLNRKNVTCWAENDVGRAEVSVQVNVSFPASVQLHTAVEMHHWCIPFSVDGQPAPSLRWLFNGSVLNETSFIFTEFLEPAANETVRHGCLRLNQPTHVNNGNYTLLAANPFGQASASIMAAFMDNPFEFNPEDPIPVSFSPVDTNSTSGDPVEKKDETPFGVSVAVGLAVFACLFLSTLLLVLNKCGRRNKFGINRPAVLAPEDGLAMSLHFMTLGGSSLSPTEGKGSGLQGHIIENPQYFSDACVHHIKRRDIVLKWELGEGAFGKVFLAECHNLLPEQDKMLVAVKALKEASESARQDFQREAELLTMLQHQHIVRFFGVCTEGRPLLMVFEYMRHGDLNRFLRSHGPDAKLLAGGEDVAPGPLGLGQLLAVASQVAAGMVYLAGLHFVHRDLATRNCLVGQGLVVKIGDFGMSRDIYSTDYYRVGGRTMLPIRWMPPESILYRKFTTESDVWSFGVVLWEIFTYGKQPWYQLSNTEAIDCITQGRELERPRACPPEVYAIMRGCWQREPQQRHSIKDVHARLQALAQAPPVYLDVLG

On to `COc1cc(Nc2nccc(-c3cnn4ncccc34)n2)cc(OC)c1`, for which the inhibition was 26.7% in [1]; 5.6% in assay [2]; 39.5% in assay [3]; 9.63% in assay [4]; 45.6% in assay [5]; 5.79% in assay [6]. Also, the inhibition was 31.4% in assay [7]; 4.29% in assay [8]; 15.4% in [9]; 20.9% in assay [10]; 94.2% in assay [11]; 20.5% in assay [12]. For the same molecule, the inhibition in [13] was determined as 71%; in assay [14], 94.4%; in assay [15], 5.8%; in assay [16], 27.3%; in assay [17], 28.5%; in [18] it was 72.7%. In addition, the inhibition in assay [19] is 26.1%.

Consider `NS(=O)(=O)c1ccc(-c2cc3ccncc3cc2OCc2ccccc2)cc1`, for which the inhibition stood at 0.22% in assay [1]; 2.7% in [2]; 2.46% in assay [3]; 2.49% in assay [4]; 5.04% in [5]; 1.58% in [6]. The inhibition is 1.28% in [7]; -3.96% in assay [8]; 9.25% in [9]; 2.34% in assay [10]; 7.25% in assay [11]; 2.9% in assay [12]. Moreover, the inhibition in assay [13] is 4.42%; in assay [20], -0.1%; in assay [14], -6.92%; in assay [15], 3.53%; in assay [16] it was 9.35%; in [17], -0.94%. In addition, the values for the inhibition in assay [18] and in [19] were 2.03% and 5.89%, respectively.

Consider `COc1ccc2ncnc(Nc3ccc(OCc4ccccc4)cc3)c2c1`, for which the inhibition is 1.61% in assay [1]; 2.59% in [2]; 2.63% in assay [3]; -0.03% in assay [4]; 0.85% in assay [5]; 2.73% in assay [6]. Also, the inhibition in [7] is 3.98%; in assay [8], -2.4%; in [9] it was 4.18%; in assay [10] it was 1.97%; in assay [11], 8.54%; in [12], 2.34%. Moreover, the inhibition in assay [13] is 22%; in assay [20], 1.84%; in assay [14], 10.5%; in assay [15] it was 4.51%; in [16], 9.23%; in assay [17] it was 0.8%. Also, the inhibition in [18] was 1.74%; in assay [19] it was 3.79%.

`NS(=O)(=O)c1ccc(N/N=C2\C(=O)Nc3ccc(Cl)cc32)cc1`: the inhibition worked out at 17.9% in assay [1]; 5.72% in assay [2]; 34.7% in assay [3]; 9.02% in [4]; 42.3% in [5]; 3.22% in [6]. Also, the inhibition in assay [7] is 4.96%; in assay [8], -4.4%; in assay [9], 45.1%; in [10], 3.86%; in [11] it was 26.8%; in [12], 3.68%. Further, the inhibition was found to be 6.25% in assay [13]; 1.97% in [20]; 5.64% in assay [14]; 6.82% in assay [15]; 6.74% in assay [16]; 0.49% in assay [17]. Also, the results for the inhibition in [18] and in assay [19] were 3.26% and 25.7%, respectively.

Take `O=S(=O)(CCOCc1ccc(-c2ccc3ncnc(Nc4ccc(OCc5cccc(F)c5)c(Cl)c4)c3c2)o1)c1ccccc1`: the inhibition is 3.9% in assay [1]; 2.42% in assay [2]; 2.72% in [3]; 0.35% in assay [4]; 0.31% in [5]; -0.26% in [6]. Besides, the inhibition was 2.63% in [7]; -3.63% in assay [8]; 11% in assay [9]; 1.6% in [10]; 2.01% in [11]; 2.69% in assay [12]. Further, the inhibition in [13] is 7.69%; in assay [20] it was -0.03%; in [14] it was 5.99%; in [15] it was 2.38%; in assay [16] it was 5.21%; in [17], 0.66%. Further, the figures for the inhibition in [18] and in assay [19] were 3.12% and 6.19%, respectively.

Take `ON=C1CCc2cc(-c3nc(C4CCNCC4)[nH]c3-c3ccncc3)ccc21`: the inhibition in assay [1] is -1.26%; in assay [2], -0.05%; in assay [3] it was -1.18%; in assay [4], -1.73%; in assay [5], -0.26%; in assay [6] it was 1.85%. Further, the inhibition in assay [7] was 2.25%; in assay [8], -1.08%; in [9] it was 2.17%; in assay [10] it was -0.5%; in assay [11], 2.73%; in [12], 0.1%. Also, the inhibition is 3.15% in assay [13]; -0.7% in [20]; 10.1% in assay [14]; 19.7% in assay [15]; 63.6% in assay [16]; 1.74% in assay [17]. The inhibition is 4.29% in assay [18] and 3.95% in assay [19].

The inhibition is the change of the read-out against control, counted positive when it falls.
